TEAD-YAP inh: TEAD-YAP interaction inhibition, primary screen, TEAD-YAP interaction inhibitor project, luminescence, HEK-TIYL cells | 1.4% of 640,000 active | TEAD-Gal4/YAP UAS-luciferase luminescence | inhibition, % at 9.12 µM | AID 1259422, 2018; in the data active = inhibition above about 32%
FBW7 act: FBW7 E3 ligase activators, primary screen, biochemical, AlphaScreen, human. F-box/WD repeat-containing protein 7 (Homo sapiens), Q969H0. AlphaScreen FBW7–phospho-cyclin E peptide binding, activator screen. normalized activity (activation), % at 26.1 µM. 0.13% of 650,000 active. AID 1259310, 2017; in the data active = normalized activity above about 1.9%;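 note: purified mutant Fbw7 with reduced substrate affinity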
Target sequence (Q969H0 whole entry, looked up): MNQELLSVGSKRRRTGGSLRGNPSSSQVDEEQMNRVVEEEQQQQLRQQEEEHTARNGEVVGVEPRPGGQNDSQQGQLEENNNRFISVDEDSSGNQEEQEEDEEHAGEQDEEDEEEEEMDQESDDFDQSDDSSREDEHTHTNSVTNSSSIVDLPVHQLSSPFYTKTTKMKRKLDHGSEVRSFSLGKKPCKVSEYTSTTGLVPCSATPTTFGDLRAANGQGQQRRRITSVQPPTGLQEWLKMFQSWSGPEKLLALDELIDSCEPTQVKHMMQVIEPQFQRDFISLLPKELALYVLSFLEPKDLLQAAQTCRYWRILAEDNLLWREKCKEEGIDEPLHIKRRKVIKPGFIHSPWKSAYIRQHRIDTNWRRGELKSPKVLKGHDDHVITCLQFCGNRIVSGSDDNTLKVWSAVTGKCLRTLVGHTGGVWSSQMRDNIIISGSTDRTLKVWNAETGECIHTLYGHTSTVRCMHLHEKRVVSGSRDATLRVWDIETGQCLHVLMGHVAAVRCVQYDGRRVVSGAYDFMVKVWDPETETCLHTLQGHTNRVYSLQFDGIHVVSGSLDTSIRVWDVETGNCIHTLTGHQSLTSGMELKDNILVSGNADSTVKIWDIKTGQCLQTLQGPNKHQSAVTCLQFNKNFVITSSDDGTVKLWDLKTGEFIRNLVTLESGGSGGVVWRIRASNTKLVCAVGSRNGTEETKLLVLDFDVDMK
GPR151 activ: activators of human GPR151, primary screen, cell-based, PathHunter beta-arrestin, luminescence | G-protein coupled receptor 151 (Homo sapiens), Q8TDV0 | PathHunter beta-arrestin GPR151 cells | activation, % at 11.2 µM | 1% of 650,000 active | AID 1508602, 2020; in the data active = activation above about 4.9%
MITF inh: MITF inhibitors, primary screen, biochemical, AlphaScreen, human; AlphaScreen MITF homodimerization, bead proximity signal; inhibition, % at 2.6 µM; Microphthalmia-associated transcription factor (Homo sapiens), O75030; 0.91% of 650,000 active; in the data active = inhibition above about 50%
GPR151 confirm: GPR151 activators, triplicate retest, confirmation, cell-based, PathHunter beta-arrestin, luminescence; shares compounds with GPR151 activ; GPR151 PathHunter beta-arrestin cells, 90 min; % of EA-reagent control over plate median; activation, % at 11.2 µM; 6,700 tested, under 10 active;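 active = mean percent activation across replicates above the confirmation screen cutoff of 4.91%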
GPR119 counter: GPR119 activators in beta-arrestin cells, counter-screen for GPR151 activator project, cell-based, PathHunter beta-arrestin, luminescence, triplicate. activation, % at 11.2 µM. 90 min; 0 = compound-well median, 100 = enzyme-acceptor control. 0.3% of 6,700 active. shares compounds with GPR151 activ. AID 1508611, 2020;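 active = mean percent activation in the counterscreen above 29.09%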;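 note: counterscreen on off-target GPR119 to flag nonselective hits from the GPR151 activator screen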
Numbers stand for hits; ! = not confirmed by another sample. In the library only some 3.5% were active in any assay of this set; here they are far more common.

Screening CCc1ccc(-n2nc3ccc(NC(=O)c4cccc(Br)c4)cc3n2)cc1 returned TEAD-YAP inh inactive, FBW7 act inactive, GPR151 activ inactive and MITF inh inactive.
CC(=O)C1=C(c2ccc([N+](=O)[O-])cc2)N(C(C)=O)n2c(nnc2-c2ccc(C)cc2)S1 was read as TEAD-YAP inh inactive, FBW7 act inactive, GPR151 activ inactive and MITF inh inactive.
CCOC(=O)N1CCN(C(=O)c2sc3ncnc(N4CCN(c5ccc(OC)cc5)CC4)c3c2C)CC1 was read as TEAD-YAP inh inactive, FBW7 act inactive, GPR151 activ inactive and MITF inh inactive.
CC(C)C[C@@H]1NC(=O)[C@@H]2C[C@H](NC(=O)Nc3cccc(C(F)(F)F)c3)CN2C1=O was read as TEAD-YAP inh inactive, FBW7 act inactive, GPR151 activ 12.1, MITF inh inactive, GPR151 confirm inactive and GPR119 counter inactive.
`CCCNS(=O)(=O)c1ccc(F)c(C(=O)Nc2cc(C)ccc2OC)c1` gave TEAD-YAP inh inactive, FBW7 act inactive, GPR151 activ inactive and MITF inh inactive.
COC(=O)C1=C(C)NC(=O)CC1c1cccc(Oc2ccccc2)c1 (stereo not drawn) was read as TEAD-YAP inh inactive, FBW7 act inactive, GPR151 activ 8.3, MITF inh inactive, GPR151 confirm inactive and GPR119 counter inactive.
`Cc1ncn(-c2ccc(Nc3nccc(-c4cc(C#N)cc(N5CCCC5)c4)n3)cc2)n1` gave TEAD-YAP inh inactive, FBW7 act inactive, GPR151 activ inactive and MITF inh inactive.
O=C(c1ccc(OCCN2CCCCC2)cc1)c1c(-c2ccc(O)cc2)sc2cc(O)ccc12 was read as TEAD-YAP inh inactive, FBW7 act inactive, GPR151 activ 5.0!, MITF inh inactive, GPR151 confirm inactive and GPR119 counter inactive.
COc1ccc(NC(=O)CN2C(=O)CC(c3ccccc3)Sc3ccccc32)cc1OC (stereo not drawn) was read as TEAD-YAP inh inactive, FBW7 act inactive, GPR151 activ 7.4, MITF inh inactive, GPR151 confirm inactive and GPR119 counter inactive.
`CC(C)(C)n1nc2c(c1NC(=O)c1c(F)cccc1F)CSC2` gave TEAD-YAP inh inactive, FBW7 act inactive, GPR151 activ 7.6, MITF inh inactive, GPR151 confirm inactive and GPR119 counter inactive.
Screening CCC(C)NCC(=O)Nc1cc(C(F)(F)F)cc(NC(=O)CNC(C)CC)c1Cl (stereo not drawn) returned TEAD-YAP inh inactive, FBW7 act inactive, GPR151 activ inactive and MITF inh inactive.
Screening CCCC(=O)ON1C(=O)c2cccc3cccc(c23)C1=O returned TEAD-YAP inh inactive, FBW7 act inactive, GPR151 activ 5.5, MITF inh inactive, GPR151 confirm inactive and GPR119 counter inactive.
For NC(=O)c1ccccc1NC(=O)CN1CCC(O)(c2ccc(F)cc2)CC1 the results were TEAD-YAP inh inactive, FBW7 act inactive, GPR151 activ inactive and MITF inh inactive.
N#Cc1cc(-c2ccnc(Nc3ccc(-n4cnc(N5CCOCC5)n4)cc3)n2)cc(N2CCCC(O)C2)c1 (stereo not drawn) was read as TEAD-YAP inh inactive, FBW7 act inactive, GPR151 activ inactive and MITF inh inactive.
For O=C(NCCc1ccccc1)c1ccc(OC2CCN(C(=O)c3cnsn3)CC2)cc1 the results were TEAD-YAP inh inactive, FBW7 act inactive, GPR151 activ inactive and MITF inh inactive.
For CCCN(CCC)Cc1c(C(=O)O)nnn1-c1nonc1N the results were TEAD-YAP inh inactive, FBW7 act inactive, GPR151 activ 6.0, MITF inh inactive, GPR151 confirm inactive and GPR119 counter inactive.
COC(=O)c1ccccc1S(=O)(=O)C1CCN(C(=O)Nc2ccc(F)cc2F)CC1 was read as TEAD-YAP inh inactive, FBW7 act inactive, GPR151 activ 5.0, MITF inh inactive, GPR151 confirm inactive and GPR119 counter inactive.
For Cn1c(SCC(=O)N(C2CCCCC2)C2CCS(=O)(=O)C2)nnc1C(F)(F)F (stereo not drawn) the results were TEAD-YAP inh inactive, FBW7 act inactive, GPR151 activ inactive and MITF inh inactive.
For OC1CCN(C2CCN(c3nncc(-c4ccc(C(F)(F)F)cc4)n3)CC2)CC1 the results were TEAD-YAP inh inactive, FBW7 act inactive, GPR151 activ 7.3, MITF inh inactive, GPR151 confirm inactive and GPR119 counter inactive.
Screening CC(=O)c1c(C)[nH]c(C(=O)OCC(=O)Nc2ccc(Cl)cc2)c1C returned TEAD-YAP inh inactive, FBW7 act inactive, GPR151 activ inactive and MITF inh inactive.
For COc1ccc(C(=O)NCCC(c2ccccc2)c2ccccc2)cc1OC the results were TEAD-YAP inh inactive, FBW7 act inactive, GPR151 activ 19.1, MITF inh inactive, GPR151 confirm inactive and GPR119 counter inactive.
For O=C(c1cc2cc([N+](=O)[O-])ccc2oc1=O)N1CCC(Cc2ccccc2)CC1 the results were TEAD-YAP inh inactive, FBW7 act inactive, GPR151 activ inactive and MITF inh inactive.
O=c1c2cnn(CCO)c2ncn1Cc1c(F)cccc1Cl was read as TEAD-YAP inh inactive, FBW7 act inactive, GPR151 activ 6.6, MITF inh inactive, GPR151 confirm inactive and GPR119 counter inactive.
For O=C(Nc1cccc(Cl)c1)c1ccc(F)c(S(=O)(=O)N2CCc3ccccc3C2)c1 the results were TEAD-YAP inh inactive, FBW7 act inactive, GPR151 activ 5.4, MITF inh inactive, GPR151 confirm inactive and GPR119 counter inactive.
For CSc1ccc(C(=O)Nc2c3c(nn2-c2ccccc2)CCC3)cc1 the results were TEAD-YAP inh inactive, FBW7 act inactive, GPR151 activ inactive and MITF inh inactive.
CCS(=O)(=O)c1ncc(Cl)c(C(=O)Nc2ccc(Cl)cc2)n1 was read as TEAD-YAP inh inactive, FBW7 act inactive, GPR151 activ inactive and MITF inh inactive.
CCCCCCCCCCCCCCCCCCOC[C@H](COP(=O)(O)OCC[N+](C)(C)C)OC(C)=O was read as GPR151 activ 5.2, MITF inh inactive, GPR151 confirm inactive and GPR119 counter inactive.
For COc1ccc(-c2cnc(NCCCN3CCOCC3)nc2)cc1 the results were TEAD-YAP inh inactive, FBW7 act inactive, GPR151 activ inactive and MITF inh inactive.
Screening CCOc1cc(/C=c2/sc3nc4ccccc4n3c2=O)cc(I)c1O returned TEAD-YAP inh inactive, FBW7 act inactive, GPR151 activ 5.1, MITF inh inactive, GPR151 confirm inactive and GPR119 counter inactive.
COCCNCc1nc2c(c(=O)n(C)c(=O)n2C)n1Cc1ccccc1Cl was read as TEAD-YAP inh inactive, FBW7 act inactive, GPR151 activ 5.1, MITF inh inactive, GPR151 confirm inactive and GPR119 counter inactive.
Screening CSCCC(C)N1CCC(Oc2ccc(C(=O)NCc3ccncc3)cc2)CC1 (stereo not drawn) returned TEAD-YAP inh inactive, FBW7 act inactive, GPR151 activ 5.0, MITF inh inactive, GPR151 confirm inactive and GPR119 counter inactive.

Bioassay records (PubChem)
